# NFkB transloc inh: blocks IL-1B driven NFkB nuclear translocation in HUVEC cells; HUVEC IL-1B NFkB p65 nuclear translocation imaging; inhibition, % at 2 µM; hit rate 0.43% among 94,000; AID 796;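 active = inhibition above about 30% together with a positive call from visual inspection of the well image, limit read from the data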;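 note: nuclear over cytoplasmic p65 intensity ratio measured by imaging; 0% = IL-1B stimulated DMSO wells and 100% = unstimulated DMSO wells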
# HUVEC tox IL1B: HUVEC cytotoxicity counter-screen, IL-1B stimulated; HUVEC cell count loss, Hoechst imaging; cell count reduction, % at 2 µM; hit rate 0.41% among 94,000; AID 845;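 active = cell count reduction more than 3 SD above the screen-wide mean, cut at about 70% in these data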;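 note: normalized per plate to untreated control cells as the no-loss baseline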
# IL1B NFkB pot: enhances IL-1B driven NFkB nuclear translocation. activation, % at 2 µM. HUVEC IL-1B NFkB p65 nuclear translocation imaging. hit rate 0.3% among 94,000;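 active = activation above 40%, about the mean plus 3 SD, also judged a hit on visual image review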;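 note: percent activation is computed from the nuclear over cytoplasmic p65 intensity ratio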
# sEH act: activators of human soluble epoxide hydrolase. P34913. purified human sEH enzymatic activity, activator screen. activation, % at 2 µM. hit rate 0.04% among 91,000; in the data active = activation above about 37%
# Target sequence (P34913 whole entry, looked up): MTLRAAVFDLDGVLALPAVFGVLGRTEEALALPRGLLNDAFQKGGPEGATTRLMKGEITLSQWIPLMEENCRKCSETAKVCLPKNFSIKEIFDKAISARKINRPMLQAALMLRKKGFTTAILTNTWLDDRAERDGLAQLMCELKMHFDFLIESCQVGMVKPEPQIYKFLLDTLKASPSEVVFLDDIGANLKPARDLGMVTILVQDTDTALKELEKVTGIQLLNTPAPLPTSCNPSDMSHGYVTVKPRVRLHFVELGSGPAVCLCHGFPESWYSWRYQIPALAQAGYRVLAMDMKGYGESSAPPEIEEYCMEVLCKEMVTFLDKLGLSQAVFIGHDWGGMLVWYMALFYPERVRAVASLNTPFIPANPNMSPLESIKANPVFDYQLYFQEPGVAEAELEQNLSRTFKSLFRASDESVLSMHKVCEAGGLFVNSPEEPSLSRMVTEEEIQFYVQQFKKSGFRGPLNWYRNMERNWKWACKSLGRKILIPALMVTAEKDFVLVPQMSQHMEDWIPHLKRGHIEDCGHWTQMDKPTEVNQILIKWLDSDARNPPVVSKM
# Cav3 T inh: blocks human Cav3.2 T-type calcium channel; O95180; B-score at 10 µM; Cav3.2-expressing cells, Fluo-4 calcium fluorescence FDSS; hits give low values; hit rate 4% among 100,000;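 active = single-dose well whose peak fluorescence ratio is a statistical outlier from its plate by either plate-standardised score or position-corrected B-score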
# sEH inhibitor: blocks human soluble epoxide hydrolase activity | inhibition, % at 2 µM | recombinant human sEH enzymatic activity assay | P34913 | hit rate 0.34% among 91,000; in the data active = inhibition above about 80%
# * marks the source's active call; other numbers are inactive results; ? = inconclusive; · = no result given. Sampled rows, rich in hits. Any-hit rate of the full collection: about 4.6%.
SMILES,NFkB transloc inh,HUVEC tox IL1B,IL1B NFkB pot,sEH act,Cav3 T inh,sEH inhibitor
CCOC(=O)CSCC(=O)Nc1c(C(=O)C2CC2)oc2ccccc12,2,-4,-2,-7,-4.7*,6
Cc1cc(Cl)ccc1OCC(=O)N1CC(C)CC(C)C1 (centres undefined),-14,-8,14,1,-5.3*,3
CCOC(=O)N1CCN(CC(=O)Nc2cccc(Br)c2)CC1,-15,2,15,-9,-0.044,10
Cc1cccc(OCc2nc(C#N)c(N3CC(C)CC(C)C3)o2)c1 (centres undefined),·,·,·,·,-7.3*,·
O=C(c1ccccc1Nc1ccc(SC(F)F)cc1)N1CCCCCC1,-7,2,7,11,-6.8*,-11
CCOc1ccc(-c2nc(N)ncc2Oc2cccc(OC)c2)c(O)c1,-11,-31,11,0,0.7,-3
CCCCc1nc2ccccc2c(=O)n1NC(=O)c1c(O)c2c(n(CC(C)C)c1=O)CCCC2,·,·,·,·,-9.9*,·
O=C(CN1CCCCC1)Nc1ccc(S(=O)(=O)N2CCCCCC2)cc1,-2,-1,2,-12,0.62,12
CCCCOc1cccc(-c2nnc(N)s2)c1,9,12,-9,8,-1.7,-3
O=C1CC(=O)C(n2cncn2)C(c2c(F)cccc2Cl)C1 (centres undefined),-5,17,5,5,0.85,-6
CCNc1nc(NC(C)C)nc(Nn2cnnc2)n1,96*,90*,-96,-11,0.098,9
Cc1oc(-c2ccc(Cl)cc2)nc1CN1CCCC(C(=O)NCCCN2CCOCC2)C1 (centres undefined),9,22,-9,8,·,-8
CCC1CN(C)C2Cc3c([nH]c4ccccc34)C(=O)CC1C2C(=O)OC (centres undefined),·,·,·,·,-0.41,·
CCOC(=O)c1cnc2ccc(C)cc2c1Nc1ccc(N2CCOCC2)cc1,-9,2,9,14,-0.028,-14
COc1ccc2[nH]c(C(=O)O)c(CCNC(C)=O)c2c1,6,-4,-6,-5,·,4
CCOC(=O)C1=NN(c2cccc(C)c2)C2(S1)SC(C(C)=O)=C(C)N2c1ccccc1 (centres undefined),17,21,-17,10,-3.5*,-8
CCCN1C2=NCCN2c2ccccc21,-20,-18,20,-13,0.094,14
CC(C)OC(=O)c1cccnc1SCC(=O)N(C)c1ccccc1,-14,3,14,-13,-0.7,11
CCn1cc(C(=O)NCc2ccco2)c(=O)c2cc(S(=O)(=O)N3CCCCCC3)ccc21,4,-6,-5,-14,-2.2,15
O=C(Nc1ccccc1)N1CCN(Cc2ccc3c(c2)OCO3)CC1,8,4,-8,-4,-5.5*,3
Cc1cc(NC(=O)CCC(=O)N(Cc2cccs2)C(C(=O)NC2CCCC2)c2cccnc2)no1 (centres undefined),4,-10,-4,13,1.7,-11
COc1ccc(CCN(Cc2nc(-c3ccccc3)no2)Cc2nc(-c3ccccc3)no2)cc1OC,?,1,-35,-1,-1.9,-1
N#C/C(=C\c1ccc(N2CCOCC2)o1)c1ccccc1,-39,-33,39,4,-2.6,-1
C=CCn1c(SCC(=O)N2CC(=O)Nc3ccccc32)nc2scc(-c3ccccc3)c2c1=O,6,-13,-6,-10,-7.2*,9
Cc1nn(C(C)(C)C)c(OC(=O)c2ccco2)c1Sc1ccccc1,12,-9,-12,-9,-1,12
SMILES,NFkB transloc inh,HUVEC tox IL1B,IL1B NFkB pot,sEH act,Cav3 T inh,sEH inhibitor
COc1ccccc1C1C(C(C)=O)=C(C)N=c2s/c(=C\c3cc(OC)c(OC)c(OC)c3)c(=O)n21 (centres undefined),98*,84*,-98,-4,-0.17,2
CC1(c2ccc(Cl)c(Cl)c2)NC(=S)N2C1NC(=S)N2c1ccccc1 (centres undefined),·,·,·,5,-5.4*,-4
Cc1ccc(-n2nnnc2SC(C)C(=O)Nc2ccc(Cl)cn2)cc1 (centres undefined),·,·,·,·,-4.1*,·
CC1=C(C(=O)Nc2ccc([N+](=O)[O-])cc2)C(c2cccc(C(F)(F)F)c2)NC(=S)N1c1ccccc1 (centres undefined),13,-17,-13,2,-6.7*,1
CC1=C(C(=O)Nc2ccccc2)C(c2ccc(O)cc2)N2C(=O)CSC2=N1 (centres undefined),1,24,-1,16,-2.4,-18
C=CCn1c(COc2ccc(Cl)cc2)nnc1SCc1ccc(C#N)cc1,5,-19,-5,-4,-7.7*,3
CCc1ccc(NC(=O)CCc2nc3cccnc3n2Cc2ccc(OC)cc2)cc1,·,·,·,-16,-6.9*,13

# Screening results as filed in PubChem.
